Source: PubChem BioAssay (NCI)
About 83,000 compounds went through this panel and 20% of them were active in at least one assay; those are over-represented in the sample as a whole.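 Plates (96-well) were seeded with cells, treated with compound at one concentration, and incubated for 48 hours before percent growth was determined.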 Unmarked numbers belong to inactive results. Active and inactive are the calls of the source. The calls were made as follows: active = growth percent below 10; inactive = the rest.

Legend:
Assay in all cases: NCI-60 one-dose screen, 48 h (100 = growth as untreated, 0 = no growth, -100 = all killed)
Settings in all cases: 10 µM unless noted
[1] = test system: NCI-H23 lung
[2] = test system: NCI-H226 lung
[3] = test system: NCI-H322M lung
[4] = test system: NCI-H460 lung
[5] = test system: HOP-92 NSCLC
[6] = test system: NCI-H522 lung
[7] = test system: A549/ATCC NSCLC
[8] = test system: 786-0 renal
[9] = test system: COLO 205 colon
[10] = test system: DU-145 prostate
[11] = test system: K-562 leukemia
[12] = test system: MALME-3M melanoma
[13] = test system: MDA-MB-231 breast
[14] = test system: RXF 393 renal
[15] = test system: SF-268 CNS
[16] = test system: SF-295 CNS
[17] = test system: SF-539 CNS
[18] = test system: UACC-257 melanoma
[19] = test system: M14 melanoma
[20] = test system: HOP-62 NSCLC

SMILES | growth [1] | growth [2] | growth [3] | growth [4] | growth [5] | growth [6] | growth [7] | growth [8] | growth [9] | growth [10] | growth [11] | growth [12] | growth [13] | growth [14] | growth [15] | growth [16] | growth [17] | growth [18] | growth [19] | growth [20]
C/C(=C(/c1ccc(Cl)cc1)c1ccc(OCCN2CCCC2)cc1)c1ccccc1 | 71.2% | 83.3% | 82.5% | 41.5% | 84.2% | 58.9% | 66.7% | 75.2% | 24.3% | 86.4% | 6.72% (active) | 62.4% | 61.3% | 66.6% | 87.9% | 77.5% | 58.8% | 44.7% | 28.3% | 
ClCc1ccc(-c2ccc(Cn3cnc4c(Cl)nc(Cl)nc43)cc2)cc1 | 29.8% | 68.3% | 48.4% | 7.18% (active) |  | -20.6% (active) | -41.5% (active) | 13.2% |  | -93.4% (active) | 9.48% (active) | -20% (active) | -37.7% (active) |  | -13.5% (active) | -74.2% (active) | -86.9% (active) |  | 48.3% | -15.9% (active)
Cc1cc(N(CCNc2ccnc3cc(Cl)ccc23)Cc2ccc3c(c2)OCO3)nc(N2CCN(C)CC2)n1 | 56.6% | 75.7% | 41.5% | 18.2% | -10.2% (active) | 7.7% (active) | 26% | -6.41% (active) | -67.1% (active) | 38.2% | -59.1% (active) | -71.6% (active) | 4.9% (active) | -45.7% (active) | 29.3% | -66.4% (active) | -80.9% (active) |  | -79.6% (active) | 
COc1cc2nccc(Oc3ccc(NC(=O)Nc4cc(C)on4)c(Cl)c3)c2cc1OC | 28.8% | 23.1% | 32.9% | 14.5% | -55.9% (active) | 11.1% | 4.95% (active) | 16.1% | -25.4% (active) | 31.2% | 5.94% (active) | 20.4% | 10% | -28.9% (active) | 21.7% | 19% | -50.3% (active) | 19.6% | 7.27% (active) | 
CC1CCC(n2cnc3c(Cl)ncnc32)O1 (configuration not stated) | 89.5% | 95.9% | 86.3% | 101% |  | 82.9% | 106% | 98.1% |  | 112% |  | 88.5% | 105% |  | 105% | 95.5% | 97.5% |  | 93.8% | 
CN1CCC(CNc2ccc3ncc(-c4cccc(OC(F)(F)F)c4)n3n2)CC1 | -14.9% (active) | -8.6% (active) | 8.29% (active) | -45.8% (active) | -56.8% (active) | -69.7% (active) | -38.4% (active) | -81.6% (active) |  | 22.5% | -47.3% (active) | -90.2% (active) | -80.3% (active) | -70.7% (active) | -33.1% (active) | -71.2% (active) | -91.4% (active) | -87.4% (active) | -73.3% (active) | 
CSc1nc2ncncc2[nH]1 | 101% |  | 102% | 110% | 153% | 101% | 103% | 93.9% | 120% | 112% | 93.9% | 111% | 99.3% | 45.4% | 105% | 81% | 89.6% | 114% | 90.7% | 82.5%
COc1cc(F)c(F)c(Nc2ccc(I)cc2F)c1NS(=O)(=O)C1(C[C@H](O)CO)CC1 | 13% |  | 14.2% | 27.8% | -19.1% (active) | 31.4% | 26.3% | 54.5% | -0.628% (active) | 51.2% | 21.9% | 0.42% (active) | 23% | -2.17% (active) | 52.9% | 59.9% | 53.5% | -12.7% (active) | 7.68% (active) | 25.1%
